Screening data as filed in PubChem.
Rows were chosen to be rich in hits. Some 0.4% of all compounds tested hit in one or more screens of this group.
FMDV RLuc = Primary qHTS Assay for Foot and Mouth Disease Virus Antivirals against NCGC Sytravon and CBC Compound Libraries: Renilla Luciferase Signal. AID 1745857, 2022. Potency, µM (titrated, usually from 57.5 µM), usual class: inhibitors. FMDV replicon cells, Renilla luciferase signal. 0.32% of 120,000 active; note: nearly all actives have a fitted effect of over 55% in size
FMDV FLuc = Primary qHTS Assay for Foot and Mouth Disease Virus Antivirals against NCGC Sytravon and CBC Compound Libraries: Firefly Luciferase Signal | FMDV antiviral cell assay, firefly luciferase signal | Potency, µM (titrated, usually from 57.5 µM), usual class: inhibitors | 0.23% of 120,000 active; note: nearly all actives have a fitted effect of over 60% in size
Of the large screens only hits and unclear results are named; the others gave an inactive call. Calls come from the whole dose curve.

COc1ccc(CCNC(=O)c2c(O)nc3c(C)cccn3c2=O)cc1OC	none
Cc1ccc(NC(=O)Cn2cnc3c2c(=O)n(C)c(=O)n3C)cc1C	none
Cc1ccc([N+](=O)[O-])cc1S(=O)(=O)NC(c1ccccc1)c1cccs1 (stereo unspecified)	none
Cc1cc(Nc2ccccc2)nc(Nc2ccc(NC(=O)c3ccc(Cl)cc3)cc2)n1	FMDV RLuc 12.6µM, FMDV FLuc 14.1µM
CC1CCN(c2nc3c(S(=O)(=O)c4ccccc4)nnn3c3ccsc23)CC1	none
CC(=O)N1CCN(Cc2csc(-c3ccc(C(F)(F)F)cc3)n2)CC1	FMDV RLuc 12.6µM, FMDV FLuc 20µM
O=C(CSc1nc2ccccc2n1Cc1cccc(F)c1)NCc1ccccc1	none
O=C(OCC1CCCO1)c1ccc2c(c1)N(Cc1cccc(F)c1)C(=O)c1ccccc1S2(=O)=O (stereo unspecified)	none
CCCCCCNc1nc2c(c(=O)n(C)c(=O)n2C)n1Cc1cccc(C)c1	none
Cc1ccc(N2CCN(C(C(=O)O)c3cn(C)c4ccc(C(=O)O)cc34)CC2)c(C)c1 (stereo unspecified)	none
Cn1c(=O)c2c(nc(NCCO)n2Cc2ccc(Cl)cc2)n(C)c1=O	FMDV RLuc inconclusive, FMDV FLuc 13µM
CCc1cc(=O)[nH]c(SCc2nc(-c3ccccc3)no2)n1	none
O=S(=O)(NCc1ccc(F)cc1)c1ccc2[nH]c3c(c2c1)CCCC3	none
N#CC1=C(SCc2ccc(Cl)cc2)NC(=O)C(C#N)C12CCCC2 (stereo unspecified)	FMDV RLuc 10µM, FMDV FLuc inconclusive
O=C(CSc1nc2c(c(=O)[nH]1)CCCC2)Nc1oncc1-c1ccccc1	none
COc1ccc(/C=C(/C#N)c2nc3ccccc3[nH]2)cc1	none
OCCCCCCCCCCCCCCCO	none
CCCCS(=O)(=O)c1oc(-c2cccs2)nc1S(=O)(=O)c1ccc(F)cc1	FMDV FLuc 28.2µM
CCOC(=O)CSc1nc2c(sc3cccc(F)c32)c(=O)n1Cc1ccc(OC)cc1	none
Cc1ccc(OCC(=O)NCc2nncn2C)c(C)c1	none
CN(Cc1ccc2ccccc2c1)C(=O)CN(C)c1ncnc2nc[nH]c12	FMDV RLuc inconclusive, FMDV FLuc 31.6µM
COc1ccc(C)cc1-c1csc(N)c1C#N	none
Cc1ccc2c(CN3CCN(CCc4ccncc4)CC3)cc(=O)oc2c1C	none
COc1ccc(CCNc2oc(COc3ccccc3C)nc2C#N)cc1	none
CC(C)c1ccc(NC(=O)Cn2c(=O)oc3cc(S(=O)(=O)N4CCCC4)ccc32)cc1	FMDV RLuc inconclusive, FMDV FLuc 6.31µM
COc1cc(CNCC2CCNCC2)ccc1OCc1ccccc1Cl	FMDV RLuc 35µM, FMDV FLuc inconclusive
O=C(Nc1ccccc1Oc1ccccc1)c1cccc(CN2CCCC2=O)c1	none
Cc1ccc(C(=O)c2cc3c(cc2C#N)OCCO3)cc1	none
CC1(C)CC(=O)C2=C(C1)Nc1[nH]n(-c3ccccc3)c(=O)c1C2c1ccc(F)cc1 (stereo unspecified)	none
C=CCN(CC#CC1=CCCCC1)Cc1ccccc1	none
COc1ccc(OC)c(NC(=O)c2ccc(-c3nc(COc4ccccc4)c(C)o3)cc2)c1	none
CC1=C2C(=O)CC(c3ccc(Cl)cc3)CC2=Nc2ccccc2N1 (stereo unspecified)	FMDV RLuc 10µM, FMDV FLuc 8.91µM
COc1ccccc1CNC(=O)c1c(O)nc2c(C)cccn2c1=O	FMDV RLuc 35.5µM, FMDV FLuc inconclusive
Cc1cc(C)nc(NS(=O)(=O)c2ccc(NC(=O)c3nc(SC(C)C)ncc3Cl)cc2)n1	FMDV RLuc 11.2µM
O=C(Cn1c(=O)nc(-c2ccccc2)c2ccccc21)Nc1cccc(C(F)(F)F)c1	none
O=C(O)c1cc(NCc2ccccc2OCc2ccccc2)ccc1N1CCOCC1	none
C[N+]1(CCCCCCCCCCCCCO)CCCC1	FMDV RLuc 20µM, FMDV FLuc inconclusive
COc1ccccc1C(=O)Nc1nc(-c2ccc(Br)cc2)ns1	none
CCOc1ccc(CN(CC)Cc2cc(=O)n3[nH]c(-c4cccc(C)c4)cc3n2)cc1	none
Cc1ccc([N+](=O)[O-])[c]2c1[O][Hg]2	FMDV RLuc inconclusive, FMDV FLuc 2.82µM
COc1ccc(CN2CCc3c(c(=O)n4ncc(C(=O)N5CCN(c6ccccc6OC)CC5)c4n3C)C2)cc1	FMDV RLuc 1.78µM, FMDV FLuc 2.82µM
O=C(/C=C/c1ccc(F)cc1)NCCc1c[nH]c2ccccc12	none
Cc1ccccc1OCC(=O)NCC(c1ccc(Cl)cc1)N1CCCCC1 (stereo unspecified)	none
O=C(NC12CC3CC(CC(C3)C1)C2)c1ccc(-c2nc3ccccc3s2)s1	FMDV FLuc 20µM
COc1ccc2cc(/C=C(/C#N)c3nc4ccccc4[nH]3)ccc2c1	FMDV RLuc 10µM
COc1cccc(NC(=O)Cn2c(=O)n(Cc3ccccc3)c(=O)c3c2c2cc(C)ccc2n3C)c1	none
O=C(c1ccccn1)N1CCN(C(c2ccc(F)cc2)c2ccc(F)cc2)CC1	none
N#Cc1ccnc(N2CCN(C(=O)Nc3ccccc3F)CC2)c1	none
CCOC(=O)c1ccc(NC(=O)c2cnn3c(=O)c4c(n(CC)c23)CCN(Cc2ccc(OC)cc2)C4)cc1	none
Cc1cccc(NC(=O)/C(C#N)=C/c2cc(C(C)(C)C)c(O)c(C(C)(C)C)c2)c1C	FMDV RLuc 6.31µM, FMDV FLuc inconclusive
CCCS(=O)(=O)N1CCN(c2ccc(N3CCCCCC3)nn2)CC1	none
COc1ccc(CNC(=O)Cn2c(=O)oc3cc(S(=O)(=O)N4CCCC4)ccc32)cc1	none
Cc1cc(C(=O)Cn2c(Cl)nc3c2c(=O)n(C)c(=O)n3C)c(C)n1CC(F)(F)F	FMDV RLuc 15.8µM, FMDV FLuc 22.4µM
COc1cc(C2c3c(-c4ccccc4O)n[nH]c3C(=O)N2Cc2ccncc2)cc(OC)c1OC (stereo unspecified)	none
O=C(CSc1nnc(Cc2cccs2)n1C1CCCCC1)N1CCN(c2ccccn2)CC1	none
Cc1c2cnn(-c3ccccc3)c(=O)c2c(C)n1CC(=O)N1CCN(c2cccc(Cl)c2)CC1	none
COc1ccc(C(=O)Nc2nc(-c3nnn(-c4ccccc4Br)c3C)ns2)cc1	FMDV RLuc 14.1µM, FMDV FLuc 14.1µM
O=S(=O)(Nc1nc2ccccc2nc1Nc1ccc(F)cc1)c1cccc(Cl)c1	FMDV RLuc inconclusive, FMDV FLuc 6.3µM
CCOC(=O)Cc1ccc(NC(=O)n2ncc3c(C)cccc32)cc1	FMDV FLuc inconclusive
Cc1ccc(CNc2c(C)c(C)nc3nncn23)cc1	FMDV RLuc 2µM, FMDV FLuc 2.24µM
COC(=O)c1ccc(NC(=O)CCc2c(C)nc3cc(-c4cccc(F)c4)nn3c2C)cc1	FMDV FLuc inconclusive
Cc1ccccc1C1CC(=O)N(c2ccc(F)cc2)C2=C1C(=O)CCC2 (stereo unspecified)	none
COC(=O)C1(NC(=O)COc2ccc(Cl)cc2Cl)CCCCC1	FMDV RLuc 8.91µM, FMDV FLuc 8.91µM
CCCCN(CCCC)CCNC(=O)c1cn(C)c2ccc(S(=O)(=O)N3CCOCC3)cc2c1=O	none
O=C(Oc1ccc(F)cc1)c1ccc(-c2nc3ccccc3s2)s1	FMDV FLuc 10µM
